From PubChem BioAssay (Tox21)
Values without a mark were called inactive. Active and inactive are the calls of the source. Calls follow the shape of the dose curve; as a rule, active = well fitted cell-killing curve with a large enough effect in the repeat runs; inconclusive = weak or mixed curves, or effect the other way; inactive = flat fitted curve, though single readings scatter.

Assay: qHTS assay to identify small molecule HDAC inhibitors - cell viability counter screen (AID 1259365); also: nearly all actives have a fitted effect of over 50% in size
Conditions: HCT-116 viability, CellTiter-Glo ATP luminescence, 2 h; series mostly up to 92.4 µM; activity change, negative = cytotoxicity: at the top concentration
Description: U.S. Tox21 Program National Center for Advancing Translational Sciences [NCATS] NIH Chemical Genomics Center [NCGC] U.S. Environmental Protection Agency [EPA] National Institutes of Environmental Health Sciences [NIEHS] National Toxicology Program [NTP] U.S. Food and Drug Administration [FDA] Tox21 Assay Overview: Histone deacetylases (HDACs) are a group of epigenetic enzymes that regulate gene expression by histone deacetylation. HDACs are capable of introducing epigenetic modifications and such aberrations contribute to the onset and progression of several human diseases, thus making HDACs a popular therapeutic target. For identifying endogenous class I/II HDAC inhibitors a homogenous, luminogenic HDAC I/II cell based assay was used to measure the relative activity of class I and II HDACs from cells. Wild type HCT-116 cells were used to screen Tox21 compound libraries for identifying class I/II HDAC inhibitors.
Tox21 Assay Protocol Summary: HCT-116 cells were dispensed at 1,500 per well in 5uL of culture medium into white solid bottom 1536-well plates (Greiner Bio-One, Monroe, NC) using a Multidrop Combi (Thermo Scientific, Waltham, MA) dispenser. The assay plates were incubated at 37 C and 5% CO2 for an overnight, and then 23nL of compounds dissolved in DMSO and positive control were transferred using a Pintool station (Wako, San Diego, CA). The assay plates were incubated at 37C and 5% CO2 for 2hr. After compound treatment, 4uL of CellTiter-Glo reagent (Promega Corporation, Madison, WI) was added to each well of the assay plates using Flying Reagent Dispenser (FRD, Aurora Discovery, San Diego, CA) and incubated the assay plates at room temperature for 30min. The luminescence signal was quantified using a ViewLux plate reader (Perkin Elmer, Shelton, CT).
% is scaled to controls: 0 for no effect and ±100 for the full control effect.

In order of rising “activity change, negative = cytotoxicity” value:
1. CCC(=O)OC1(c2ccccc2)CCN(C)CC1  -10%
2. O=C(Cl)CCl  -8.74%
3. CCOC(=O)COc1ccc(Cl)cc1Cl  -4.75%
4. NNC(N)=O  -4.62%
5. COc1cc(CCN)cc(OC)c1OC  -2.02%
6. O=C1CC(=O)NC(=O)N1  -1.92%
7. COP(=O)(OC)O/C(C)=C/C(=O)N(C)C  -1.08%
8. BrCc1ccc(Br)cc1  -1.03%
9. S=C=S  -0.842%
10. CC(C)(C)C(=O)C(Cl)Cl  -0.56%
11. CN=CNc1ccc(C)cc1C  -0.397%
12. CCCCS(=O)(=O)Cl  -0.0182%
13. COc1ccc(C=O)cc1O  0.189%
14. CC(C)(C1CCC(O)CC1)C1CCC(O)CC1 (stereo not given)  0.818%
15. COP(=O)(O)OC  0.836%
16. C(COCC1CO1)OCC1CO1 (stereo not given)  1.02%
17. CCC(=O)c1ccc(Cl)cc1  1.42%
18. CS(=O)(=O)Cl  1.6%
19. CCNc1nc(Cl)nc(NC(C)(C)C)n1  1.77%
20. CC(C)c1ccc(O)cc1  2.71%
21. Cl/C=C/CCl  2.88%
22. Cc1cccc2sc3nncn3c12  5.01%
23. Nc1c(Cl)c(F)nc(OCC(=O)O)c1Cl  6.83%
24. CC(Cl)(Cl)Cl  9.21%

In order of rising “activity change, negative = cytotoxicity” value:
1. CCCN1CCC[C@@H]2Cc3nc(N)ncc3C[C@H]21  -4.83% [at 42.5 µM]
2. CC(C)(O)C(Cl)(Cl)Cl  -2.02% [at 42.5 µM]
3. CC(C)NCC(O)c1ccc([N+](=O)[O-])cc1 (stereo not given)  -0.402% [at 42.5 µM]
4. CCN(CCO)CCn1c(Cc2ccccc2)nc2c1c(=O)n(C)c(=O)n2C  -0.0485% [at 42.5 µM]
5. CC(C)(N)Cc1ccccc1Cl  0.585% [at 42.5 µM]
6. CCc1ccc(C2CCNCC2)cc1  0.834% [at 42.5 µM]
7. COC[C@@H](NC(C)=O)C(=O)NCc1ccccc1  1.25% [at 42.5 µM]
8. CCN[C@@H](C)Cc1cccc(C(F)(F)F)c1  1.92% [at 42.5 µM]
9. NC(=O)OCCCc1ccccc1  2.34% [at 42.5 µM]
10. C=CCN1CC[C@]23CCCC[C@H]2[C@H]1Cc1ccc(O)cc13  2.41% [at 42.5 µM]
11. CCC1(c2ccccc2)CCC(=O)NC1=O (stereo not given)  3.3% [at 42.5 µM]
12. CCCOC(=O)c1cncn1C(C)c1ccccc1 (stereo not given)  3.52% [at 42.5 µM]
13. Cc1ccc(S(=O)(=O)N[C@@H](CCCCN)C(=O)CCl)cc1  6.18% [at 42.5 µM]

In the case of `CCOC(=O)CC(SP(=S)(OC)OC)C(=O)OCC` (stereo not given), the outcome is reported as “inactive”.
For `CC(C)(C)c1cc(O)ccc1O`, the outcome was “inactive”.
For `O=C1C2CC=CCC2C(=O)N1SC(Cl)(Cl)Cl` (stereo not given), the outcome was “inactive”.
